# AHR activator: AHR activators, primary screen, cell-based, luminescence, luciferase reporter, human; activation, % at 5 µM; AHR-responsive luciferase reporter cells; Aryl hydrocarbon receptor (Homo sapiens), P35869; 320,000 tested, 2.5% active; AID 2796, 2010; in the data active = activation above about 47%;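 note: 0% = vehicle wells and 100% = reference agonist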
# hcDAF12 agonist: H. contortus DAF-12 nuclear receptor activators, primary screen, cell-based, luminescence, HEK293, lit1-tk-luc reporter; HEK293 hcDAF-12 lit1-tk-luc reporter; 0% DMSO, 100% Δ7-dafachronic acid; activation, % at 6.8 µM; 370,000 tested, 1.4% active; AID 652067, 2013;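 active = activation above the mean of all tested compounds plus 3 SD, cut at about 5.5% in these data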;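 note: 100% = response to 3 µM Δ7-dafachronic acid high control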
# DAX1 inh-1: DAX1 (NR0B1) inhibitors on StAR promoter, primary screen, cell-based, luminescence, SF-1 (NR5A1), full-length DAX-1; HEK293T StAR-luciferase reporter, SF-1/DAX-1 repression relief; inhibition, % at 6.8 µM; 370,000 tested, 1.1% active; AID 652010, 2013;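 active = inhibition above the mean over all tested compounds plus 3 SD, cut at about 3.6% in these data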;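 note: 0% = DAX-1 cells with DMSO and 100% = cells lacking DAX-1 with DMSO; higher inhibition means more luminescence from relief of DAX-1 repression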
# DAX1 inh-2: DAX1 (NR0B1) inhibitors, primary screen, cell-based, HEK293, Gal4-DAX1, luciferase luminescence; HEK293 Gal4-DAX1 luciferase reporter; Nuclear receptor subfamily 0 group B member 1 (Homo sapiens), P51843; inhibition, % at 6.75 µM; 340,000 tested, 0.99% active;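 active = inhibition above the mean over all tested compounds plus 3 SD, cut at about 4.2% in these data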;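 note: 0% = DAX1-transfected cells with DMSO and 100% = empty-vector control cells with DMSO; inhibition shows as a rise in luminescence from relieved DAX1 repression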
# Target sequence (P51843 207-470 limits assumed): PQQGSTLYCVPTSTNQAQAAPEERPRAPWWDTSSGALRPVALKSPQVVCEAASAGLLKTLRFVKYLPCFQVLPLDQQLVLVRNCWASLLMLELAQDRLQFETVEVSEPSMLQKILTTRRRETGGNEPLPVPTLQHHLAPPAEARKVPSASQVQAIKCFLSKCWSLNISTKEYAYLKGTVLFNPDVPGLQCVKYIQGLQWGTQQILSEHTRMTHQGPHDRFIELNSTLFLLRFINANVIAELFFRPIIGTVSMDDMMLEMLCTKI
# ssDAF-12 act: S. stercoralis DAF-12 nuclear receptor activators, primary screen, cell-based, luminescence, HEK293, GRIP1 co-expression, lit1-tk-luc. HEK293 ssDAF-12/GRIP1 lit1-tk-luc reporter; % of 3 µM dafachronic acid response. Nuclear hormone receptor DAF-12 (Strongyloides stercoralis). AID 652126, 2013. activation, % at 6.8 µM. 370,000 tested, 1% active;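 active = activation above the mean over all tested compounds plus 3 SD, cut at about 0.9% in these data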;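 note: 0% = DMSO-only wells and 100% = 3 µM delta7-dafachronic acid wells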
# hgDAF-12 ag: H. glycines DAF-12 receptor agonists, primary screen, cell-based, luminescence, HEK293, GAL4 fusion, UAS-luciferase; Nuclear hormone receptor DAF-12 (Heterodera glycines), GAL4 fusion; HEK293 GAL4-hgDAF12 UAS-luciferase reporter, agonist luminescence; normalized to butyrate control; activation, % at 6.8 µM; 370,000 tested, 1.8% active;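 active = activation above a cutoff set at the mean of all screened compounds plus 3 SD, cut at about 10% in these data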;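 note: 0% = DMSO wells and 100% = sodium butyrate wells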
# The depositor's hits bear a star; . = not tested or not shown. Most compounds without a hit are left out; they make up all but 5.7% or so of the library.
SMILES,AHR activator,hcDAF12 agonist,DAX1 inh-1,DAX1 inh-2,ssDAF-12 act,hgDAF-12 ag
Cc1cc(C)c2c(c1)/C(=c1/sc3n(c1=O)CN(c1ccccc1)CN=3)C(=O)N2,35,-1,0,-1,-1,0
CCCCn1c(SCc2nc3ccccc3s2)nc2ccccc2c1=O,7,1,1,1,0,1
COc1cccc(Nc2nc(NCCO)c3ccccc3n2)c1,49*,-2,0,-1,-1,8
COc1ccc(NC(=O)COC(=O)CCc2ccccc2)c(OC)c1,-1,4,0,0,-1,5
O=C(CSC1=NCCS1)Nc1nc2ccccc2s1,2,1,0,1,1.2*,4
CCOc1ccccc1NC(=O)CN(c1ccc(C)cc1)S(=O)(=O)c1c(C)noc1C,3,-3,-1,-1,-2,-2
COc1ccc(CCNC(=O)CN2C(=O)c3cccc4cccc(c34)C2=O)cc1OC,4,-1,-1,0,-2,-2
Cc1ccc(N/N=C(\C#N)C(N)=S)cc1C,5,3,0,1,-2,5
Cc1cc(NC(=O)c2cc(-c3cccc(OCC(C)C)c3)nc3ccccc23)no1,14,1,0,0,-1,1
CC(C)c1ccc(NC(=O)c2ccccc2NC(=O)C2CCCCC2C(=O)O)cc1 (centres undefined),.,0,2,5.4*,1,9
O=C(CSc1nc2c([nH]c3ccccc32)c(=O)n1-c1cccc(Cl)c1)N1CCOCC1,3,3,-1,0,-1,-1
COc1ccc(N=NC2C(=O)N(c3ccccc3)N=C2C)cc1 (centres undefined),51*,1,0,-1,0,1
CC(C)(C)C(=O)NC(=O)Nc1ccccc1C(F)(F)F,2,-1,0,2,-1,-1
OCCNc1nc(Nc2cccc(O)c2)nc2ccccc12,19,-3,-1,-1,-1,5
CCCN(CC(=O)Nc1ccccc1OC)C(=O)c1ccc(COc2ccccc2)o1,2,-2,-1,-1,-1,-5
O=C(Nc1ccc(F)c(Cl)c1)c1ccc2c(c1)OCO2,8,6.2*,2,3,0,11*
COc1cc(F)c(C2=CC(=O)C[C@H](c3ccc4c(c3)OCO4)C2)cc1F,2,0,0,-1,-1,1
Cc1ccc(N=c2c([N+](=O)[O-])nn(-c3ccccc3)n2O)c(C)c1,25,4,-1,0,0,7
O=C(Nc1ccc(F)cc1F)c1csc(-c2ccncc2)n1,51*,1,0,0,-1,2
C[C@H]1CN([C@@H](C)CO)C(=O)CCCn2cc(nn2)CO[C@@H]1CN(C)S(=O)(=O)c1cn(C)cn1,.,-2,1,.,-1,3
CCCCN1CCC(COC(=O)c2cc(Cl)c(N)c3c2OCCO3)CC1,4,-2,4.5*,2,-1,4
CCOC1=C2CN(S(=O)(=O)c3ccc(C)cc3)[C@@H](c3ccc(CC)cc3)C[C@H]2[C@H]2C(=O)N(c3ccccc3)C(=O)[C@H]2C1,.,2,-2,.,-2,-1
CCS(=O)c1ccccc1C(=O)OC(C)C(=O)Nc1ccc(S(=O)(=O)N2CCCC2)cc1 (centres undefined),1,0,-2,0,-1,-2
O=C(Cn1ncc2c([nH]c3ccccc32)c1=O)NCC1CCN(Cc2ccccc2F)CC1,3,3,0,0,-1,0
COc1ccc(CCNC(=O)C/C(C)=N/NC(=O)c2cnccn2)cc1,14,2,4.2*,1,-1,5
SMILES,AHR activator,hcDAF12 agonist,DAX1 inh-1,DAX1 inh-2,ssDAF-12 act,hgDAF-12 ag
O=C(O)c1cccc(N2C(=O)c3ccc4c5c(ccc(c35)C2=O)C(=O)N(c2cccc(C(=O)O)c2)C4=O)c1,-1,0,0,4,-1,-2
O=C(Nc1ccccc1OC(F)F)c1oc2ccccc2c1COc1ccccc1,49*,3,0,0,-1,-2
COc1ccccc1-c1noc(-c2ccccc2C(=O)Nc2ccccc2)n1,47*,-1,0,0,-1,-1
CCCCNC(=O)N(C)c1nc2ccccc2s1,18,5.8*,4,0,-1,9
Cc1cc(Br)c(NC(=O)CN2CCCC2)c(Br)c1,.,0,0,1,-1,4
CN(c1ccccc1)S(=O)(=O)c1cccc(NC(=O)CCN2C(=O)C3CCCCC3C2=O)c1 (centres undefined),0,1,-2,-1,1.8*,0
O=C(NNC(=O)c1cc2ccccc2[nH]1)OCc1ccccc1,66*,5,0,0,0,3
Cc1nc2ccc(Br)cn2c1C(=O)N/N=C\c1ccc(C(C)C)cc1,6,-1,0,2,-1,1
COc1ccc(NS(=O)(=O)c2cccc(C(=O)NCC(c3ccc(OC)cc3)N3CCCC3)c2)cc1 (centres undefined),-1,0,4.2*,1,-1,4
COC(=O)C1=C(C)N(Cc2ccccc2C(F)(F)F)C(=NCc2ccc(C(F)(F)F)cc2)NC1c1ccccc1 (centres undefined),.,3,3,.,-1,2
COc1ccc(N=Nc2ccc(CO)cc2)cc1,-4,7.3*,1,2,1.3*,10
CCOc1ccc(Nc2nc3cc(S(=O)(=O)CC)ccc3o2)cc1,64*,-2,0,-1,-2,-3
Cc1nn2c(-c3ccccn3)ccnc2c1Br,19,-1,1,-1,-1,0
N#Cc1ccsc1NC(=O)C1CCN(C(=O)c2ccc(Cl)cc2)CC1,16,1,-1,-1,0,0
Brc1ccccc1-n1nnc(-c2cnc3ccccc3c2)n1,54*,17*,5.2*,1,3.5*,13*
O=C(Cc1csc(-c2ccccc2)n1)Nc1ccc(C(F)(F)F)cc1,55*,0,0,0,-1,-3
O=C(Nc1ccc(NC(=O)c2cccs2)cc1)c1cccs1,-11,2,2,0,-1,7
Cc1ccc(C(=O)OCC(=O)Nc2ccccc2)cc1NC(=O)c1ccco1,4,2,1,-1,0,5
